SF1 inhibitor – blocks the human nuclear receptor SF-1. inhibition, % at 10 µM. CHO-K1 Gal4-SF-1 LBD luciferase reporter. hit rate 0.55% among 65,000. Q13285;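 active = inhibition above the mean inhibition of all tested compounds plus 3 SD, cut at about 48% in these data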;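 note: 0% = SF-1 transfected cells with DMSO and 100% = mock-transfected cells lacking SF-1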
Target sequence (Q13285 whole entry, looked up, the tested form may be a part): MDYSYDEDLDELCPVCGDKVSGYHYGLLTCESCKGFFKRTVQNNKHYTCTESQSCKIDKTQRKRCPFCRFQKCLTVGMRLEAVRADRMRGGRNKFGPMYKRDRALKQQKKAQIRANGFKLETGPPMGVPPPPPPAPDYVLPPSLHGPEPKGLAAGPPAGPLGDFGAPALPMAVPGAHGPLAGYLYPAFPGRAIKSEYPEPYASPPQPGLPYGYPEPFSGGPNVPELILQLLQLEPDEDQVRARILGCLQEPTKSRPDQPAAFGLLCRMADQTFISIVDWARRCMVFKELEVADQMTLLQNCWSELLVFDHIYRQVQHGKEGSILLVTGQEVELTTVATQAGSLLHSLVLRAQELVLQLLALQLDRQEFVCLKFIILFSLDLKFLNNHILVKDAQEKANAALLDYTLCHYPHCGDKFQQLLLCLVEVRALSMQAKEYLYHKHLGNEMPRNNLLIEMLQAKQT
* hit, by the source's call. Shown is part of a subset that was picked to be rich in hits.

SMILES	SF1 inhibitor
Cc1ccc(-c2nnn(CC(=O)N(Cc3ccco3)C(C(=O)NC(C)(C)C)c3cccs3)n2)o1 (stereo not given)	14
Cc1c(C(=O)OCCOC(C)C)[nH]c2c1C(=O)CC(C)(C)C2	8
COC(=O)c1ccc(COc2ccc(-c3nn[nH]n3)cc2)cc1	-24
O=C(CCC1CCCC1)N1CCN(C(=O)COc2ccccc2)CC1	-3
CCOC(=O)CSc1nc2cc(C(=O)NCc3ccco3)ccc2c(=O)n1-c1ccc(F)cc1	51*
O=C(Cc1ccccc1)NCCc1cn2ccsc2n1	-1
Cn1nc(CC(=O)Nc2ccc(N3CCN(C(=O)OC(C)(C)C)CC3)cc2)c2ccccc2c1=O	63*
CCc1ccccc1NC(=O)CSc1nnc([C@@H]2CCCN2C(=O)OC(C)(C)C)o1	10
COc1ccccc1N1CCN(C(=O)C2C3C=CC4(CN(Cc5ccccc5Cl)C(=O)C24)O3)CC1 (stereo not given)	17
Cn1c(N2CCN(C(=O)NCc3ccccc3)CC2)nc2ccccc21	8
CCCOc1ccc(-c2nnc(-c3ccco3)o2)cc1	64*
Cc1c(NC(=O)c2cc(=O)[nH]c(=O)[nH]2)c(=O)n(-c2ccccc2)n1C	-3
Cc1ccc(SCc2cc(=O)n3[nH]cnc3n2)cc1	3
C=CCn1c2ccccc2c2nnc(SCCCn3c(=O)[nH]c4ccccc43)nc21	6
O=c1cc(O)nc2n1CCCS2	-6
Oc1c(CN2CCCCC2)cc(COCc2ccccc2)c2cccnc12	89*
CC(=O)Nc1ccc(SCC(=O)c2cc(C)n(Cc3cccs3)c2C)cc1	58*
CCCCP(=O)(CCCC)c1ccccc1C(=O)O	-10
Cc1c(C(=O)Nc2ccccc2)sc2nc(-c3ccccc3)cn12	-54
CCOC(=O)c1sc(NC(=O)c2ccc3ncsc3c2)nc1C	-76
COc1ccc(Cl)cc1-n1c(=S)sc2c(=O)[nH]c(SCC(=O)NCC3CCCO3)nc21 (stereo not given)	5
COc1cccc(C(=O)N2CCN=C2SCc2cccnc2)c1OC	-1
CCN(CC)S(=O)(=O)c1ccc(NC(=O)c2ccccn2)cc1	-55
O=C(CN1C(=O)NC2(CCCCCC2)C1=O)c1ccc2c(c1)OCCO2	-89
Cn1cccc1C(=O)OCc1cc(Cl)cc2c1OCOC2	-60
SMILES	SF1 inhibitor
CC(=O)c1cccc(NC(=O)N2CCCC2C(=O)Nc2c(C)cccc2C)c1 (stereo not given)	23
CCOC(=O)CSc1nnc(CNC(=O)c2ccc(OC)cc2OC)n1-c1ccc(OC)cc1	14
Brc1ccc(-c2nc(-c3ccccc3)no2)o1	-63
COc1ccc(-c2nc(SC)n(C(=O)c3ccco3)n2)cc1	-58
COC(=O)c1c(C)[nH]c(C(C)=O)c1C	-16
CNC(=O)CCc1nc(-c2ccc(C(C)(C)C)cc2)no1	88*
c1ccc(CCCc2nc(-c3ccccn3)no2)cc1	-57
O=C(c1ccc(CS(=O)(=O)Cc2ccc(Cl)cc2)o1)N1CCCC1	5
Cn1c(SCC(=O)Nc2sc3c(c2C#N)CCC3)nnc1C1COc2ccccc2O1 (stereo not given)	-4
CCOC(=O)c1cnc2c(-c3ccccc3)cnn2c1N	-52
COc1ccc2c(c1OC)C(=O)N(c1cccc(C(F)(F)F)c1)C2	-59
COc1ccc(C(=O)Nn2c(SCC(=O)NCC3CCCO3)nc3ccccc3c2=O)cc1 (stereo not given)	67*
CCC(CC)C(=O)NCCc1cc2ccc(C)c(C)c2[nH]c1=O	4
O=c1oc2ccccc2c(N2CCCCC2)c1CN1CCCCC1	8
N#Cc1c(NC(=O)CSc2ncn[nH]2)sc2c1CCCCC2	88*
OCC1(C2=NOC(O)(C(F)(F)F)C2)CCCCC1 (stereo not given)	14
Cc1ccc(-c2nc(CS(=O)(=O)CC(=O)N3CC(C)CC(C)C3)c(C)o2)cc1 (stereo not given)	0
O=C(NC1(C(=O)NC2CCCCC2)CCCCC1)c1ccc2c(c1)OCO2	-11
CCOC(=O)C1CCCN(c2ncnc3c2cnn3-c2ccc(OC)cc2)C1 (stereo not given)	-58
N#C/C(C(=O)c1ccccc1)=C1/CCCCCN1	-61
COc1ccc(N(C)S(=O)(=O)c2c(C)[nH]c(=O)[nH]c2=O)cc1	-4
COc1ccc(C(=O)Nc2nnc(C(F)(F)F)s2)cc1	-57
O=C1CC(CCC(=O)NC2CC2)c2ccccc2N1 (stereo not given)	2
Cn1nnnc1NCc1c(F)cccc1Cl	2
CCCC(=O)N1CCN(c2ccc(NC(=O)c3cc4ccccc4o3)cc2Cl)CC1	48*
SMILES	SF1 inhibitor
O=C(C1CCCN(S(=O)(=O)c2ccccc2)C1)N1CCCc2ccccc21 (stereo not given)	5
Cc1ccc2cc(CN(C(=O)c3ccncc3)C(C)C)c(=O)[nH]c2c1	-8
CCCC(=O)Nc1ccc(NC(=O)c2cccc(OC)c2)nc1	-60
Cc1ccc(NC2=NC(c3ccc(C)cc3)n3c(nc(C)cc3=O)N2)cc1 (stereo not given)	-11
COc1ccc(C(=O)Nc2ccc(C)cn2)c(OC)c1	82*
CCCCNC1C(CC)C(CCC)C(C#N)(C#N)C1(C#N)C#N (stereo not given)	22
Cc1cnc(NC(=O)CN2CCN(c3ccccn3)CC2)s1	61*

Source: PubChem BioAssay (The Scripps Research Institute Molecular Screening Center)
